About 83,000 compounds went through this panel and 20% of them were active in at least one assay; those are over-represented in the sample as a whole.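 Negative percent growth values reflect cell death: -40 means 40% of the cells present at the start died, and -100 means all died.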 The source made the active and inactive calls. The calls were made as follows: active = growth percent below 10; inactive = the rest.
The molecules below were run on RPMI-8226 leukemia (assay: NCI-60 one-dose screen, 48 h (100 = growth as untreated, 0 = no growth, -100 = all killed)). Details: 10 µM unless noted.
`Cc1cc(C)n(CC(=O)Nc2ccc(-c3nc4ccccc4s3)cc2)n1` was tested, and the growth was 97.2% (inactive). With `CNS(=O)(=O)Nc1nccc(Cc2c(C)c3ccc(Oc4ncccn4)cc3oc2=O)c1F` the growth was 55.3% (inactive). In the case of `C[C@@H](Oc1cc(-n2cnc3ccc(CN4CCN(C)CC4)cc32)sc1C(N)=O)c1ccccc1C(F)(F)F`, the growth is reported as 34.2% (inactive). For `COc1ccc(Cl)c(Nc2nc3ccccc3nc2NS(=O)(=O)c2cccc(NC(=O)C(C)(C)N)c2)c1`, the growth was 51.5% (inactive). For `COc1ccc(-c2ccc3c(N4CCOC[C@@H]4C)nc(N4CCOC[C@@H]4C)nc3n2)cc1CO`, the growth was 4.83% (active). In the case of `O=C(Nc1cccc(Cl)c1)Nc1ncc(CCNc2ncnc3ccsc23)s1`, the growth is reported as 7.45% (active). `C#Cc1cccc(Nc2ncnc3cc(OCCOC)c(OCCOC)cc23)c1` was tested, and the growth was 70.1% (inactive). In the case of `O=C(Nc1ccc(Nc2ncnc3sc4c(c23)CCOC4)cc1)Nc1ccc(Cl)c(C(F)(F)F)c1`, the growth is reported as 80.8% (inactive). In the case of `CCCCN1C(=O)c2cccc3c(-c4ccc5c(c4)ncn5C4CCCCC4)ccc(c23)C1=O`, the growth is reported as 108% (inactive). For `COc1cc(Nc2c(C#N)cnc3cc(OCCCN4CCN(C)CC4)c(OC)cc23)c(Cl)cc1Cl`, the growth was 59.3% (inactive). In the case of `COc1ncc(-c2ccc3nccc(-c4ccnnc4)c3c2)cc1NS(=O)(=O)c1ccc(F)cc1F`, the growth is reported as -35.4% (active). For `C/C(=C(/c1ccc(Cl)cc1)c1ccc(OCCN2CCCC2)cc1)c1ccccc1`, the growth was 42.8% (inactive). With `COc1cc(OC)c(/C=C/S(=O)(=O)Cc2ccc(OC)c(NCC(=O)O)c2)c(OC)c1` the growth was 25.6% (inactive). In the case of `Nc1ncnc2c1ccn2-c1cccc(NC(=O)c2ccc(N3CCOCC3)c(C(F)(F)F)c2)c1`, the growth is reported as 4.92% (active). In the case of `C/C=C/C=N/NC(=S)Nc1ccccc1`, the growth is reported as 104% (inactive). `C=CC(=O)Nc1cc(Nc2nccc(-c3cn(C)c4ccccc34)n2)c(OC)cc1N(C)CCN(C)C` was tested, and the growth was -22% (active). For `C[C@@H](NC(=O)c1ncnc(N)c1Cl)c1ncc(C(=O)Nc2cc(C(F)(F)F)c(Cl)cn2)s1`, the growth was 71.9% (inactive). For `COc1cc2c(Oc3ccc4[nH]c(C)cc4c3F)ncnc2cc1OCCCN1CCCC1`, the growth was 110% (inactive). `NC[C@@](O)(c1ccc(Cl)cc1)c1ccc(-c2cn[nH]c2)cc1` was tested, and the growth was 19.1% (inactive). In the case of `Cc1cc(O)cc(-c2c(-c3ccnc(-c4cccnc4)c3)cnn2C)c1`, the growth is reported as 51.1% (inactive). With `CS(=O)(=O)N1CCN(Cc2cc3nc(-c4cccc5[nH]ncc45)nc(N4CCOCC4)c3s2)CC1` the growth was 25% (inactive). In the case of `CN[C@@H]1C[C@H]2O[C@@](C)([C@@H]1OC)n1c3ccccc3c3c4c(c5c6ccccc6n2c5c31)C(=O)N[C@H]4O`, the growth is reported as -46.2% (active). `O=c1[nH]ccc2c(S(=O)(=O)N3CCCNCC3)cccc12` was tested, and the growth was 106% (inactive). With `CCN(CCCOc1ccc2c(Nc3cc(CC(=O)Nc4cccc(F)c4)[nH]n3)ncnc2c1)CCOP(=O)(O)O` the growth was 91.5% (inactive). For `Cn1cc(-c2cnn3c(N)c(Br)c([C@@H]4CCCNC4)nc23)cn1`, the growth was 24.3% (inactive). For `C[C@@H](Nc1cc(F)cc(F)c1)c1cc(C(=O)N(C)C)cc2c(=O)cc(N3CCOCC3)oc12`, the growth was 84.4% (inactive). For `COc1ccc2c(CCCc3ccc(Cl)cc3Cl)c3[n+](cc2c1OC)CCc1cc2c(cc1-3)OCO2`, the growth was -24.5% (active). `Cn1c(=O)c(F)c(Nc2ccc(I)cc2F)c2c(=O)n(C[C@@H](O)CO)cnc21` was tested, and the growth was 61.2% (inactive). In the case of `CC(C)(C)c1cnc(CSc2cnc(NC(=O)C3CCNCC3)s2)o1`, the growth is reported as -8.04% (active). In the case of `NC1(C(=O)N[C@@H](CCO)c2ccc(Cl)cc2)CCN(c2ncnc3[nH]ccc23)CC1`, the growth is reported as 80% (inactive). For `COC(=O)c1ccc2c(C(=Nc3ccc(N(C)C(=O)CN4CCN(C)CC4)cc3)c3ccccc3)c(O)[nH]c2c1`, the growth was 62.4% (inactive). With `CS(=O)(=O)CCNCc1ccc(-c2ccc3ncnc(Nc4ccc(OCc5cccc(F)c5)c(Cl)c4)c3c2)o1` the growth was -15.4% (active). `C1=C\COCc2cc(ccc2OCCN2CCCC2)Nc2nccc(n2)-c2cccc(c2)COC/1` was tested, and the growth was -32% (active). In the case of `O=C(Nc1cn[nH]c1-c1nc2ccc(CN3CCOCC3)cc2[nH]1)NC1CC1`, the growth is reported as 108% (inactive). With `Cc1cc2c(-c3nc4ccccn4c3N)c(O)c(O)cc2c(O)c1-c1c(C)cc2c(-c3nc4ccccn4c3N)c(O)c(O)cc2c1O` the growth was 9.18% (active). With `Cc1csc(-c2nnc(Nc3ccc(Oc4ncccc4-c4ccnc(N)n4)cc3)c3ccccc23)c1` the growth was 51.8% (inactive). In the case of `CC(C)CC(=O)Nc1n[nH]c2c1CN(C(=O)C1CCN(C)CC1)C2(C)C`, the growth is reported as 3.37% (active). `Cc1ccccc1N1C(c2ccccc2)=NNC12C=CC(=O)C=C2Cl` (centres undefined) was tested, and the growth was 109% (inactive). For `C=CCn1c(=O)c2cnc(Nc3ccc(N4CCN(C)CC4)cc3)nc2n1-c1cccc(C(C)(C)O)n1`, the growth was 10.1% (inactive).

Source: PubChem BioAssay (NCI)
